The campaign covered roughly 30,000 compounds. About 110 (0.37%) were called active.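 Rule for the calls: active = delta delta Cp rounded down to an integer at or above 3, about 3 SD of DMSO wells; inactive = the rest.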 For the sample, actives were picked, then their nearest neighbours and some compounds at random.
Assay: YB-1 transcript reduction by qRT-PCR – cell-based, fluorescence, primary screen (AID 434959);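 note: higher means less YB-1 transcript or more CDIP transcript relative to DMSO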
Settings: U2OS, qRT-PCR YB-1 vs CDIP delta delta Cp, 16 h; stronger effect = higher value; zero = DMSO, each unit about twofold

Row | Compound | delta Cp (YB-1 minus CDIP)
1 | C[C@@H]1CN([C@@H](C)CO)C(=O)c2cccc(NC(=O)Nc3ccc4c(c3)OCO4)c2O[C@H]1CN(C)C(=O)Nc1cccc2ccccc12 | 0.0736 (inactive)
2 | COc1ccc(NC(=O)N(C)C[C@@H]2Oc3c(NC(=O)c4ccc(-c5nccs5)cc4)cccc3C(=O)N([C@H](C)CO)C[C@@H]2C)cc1 | -0.282 (inactive)
3 | CCc1c(C)n([O-])c2c([n+]1=O)CCCCC2 | 6.44 (active)
4 | Cc1ccc(S(=O)(=O)Nc2ccc3c(c2)C(=O)N([C@@H](C)CO)C[C@@H](C)[C@H](CN(C)CC2CC2)O3)cc1 | -0.0524 (inactive)
5 | C[C@@H]1CCCCO[C@H](CN(C)C(=O)NC2CCCCC2)[C@@H](C)CN([C@H](C)CO)C(=O)c2cc(NS(C)(=O)=O)ccc2O1 | 0.322 (inactive)
6 | C[C@H](CO)N1C[C@H](C)[C@@H](CN(C)Cc2ccc(C(F)(F)F)cc2)Oc2ccc(NC(=O)CCC(F)(F)F)cc2C1=O | -0.124 (inactive)
7 | COc1ccc(CN(C)C[C@H]2Oc3ccc(NC(=O)Cn4cnnn4)cc3CC(=O)N([C@@H](C)CO)C[C@@H]2C)cc1 | -0.171 (inactive)
8 | COc1ccc(S(=O)(=O)N(C)C[C@H]2Oc3c(NC(=O)NC4CCCCC4)cccc3C(=O)N([C@@H](C)CO)C[C@@H]2C)cc1 | -0.0504 (inactive)
9 | Cc1ccoc1CC[N+](C)(C)C | -0.0929 (inactive)
10 | COc1cc(/C=N\NC(=O)CCCCCCC(=O)NO)c(Br)cc1O | -0.218 (inactive)
11 | C[C@H]1CN([C@@H](C)CO)C(=O)Cc2cc(NC(=O)C3CC3)ccc2O[C@H]1CN(C)S(=O)(=O)c1ccc(Cl)cc1 | 0.415 (inactive)
12 | C[C@@H]1CN([C@H](C)CO)C(=O)Cc2cc(NS(=O)(=O)c3cccs3)ccc2O[C@H]1CN(C)C(=O)Nc1ccc2c(c1)OCO2 | 0.417 (inactive)
13 | C[C@H]1CN([C@@H](C)CO)C(=O)c2cc(NC(=O)Cc3cn(C)c4ccccc34)ccc2O[C@H]1CN(C)CC1CCCCC1 | -0.873 (inactive)
14 | Cc1noc(C)c1S(=O)(=O)N(C)C[C@H]1OCc2cn(nn2)CCCC(=O)N([C@H](C)CO)C[C@H]1C | 0.0461 (inactive)
15 | C[C@H]1CN([C@@H](C)CO)C(=O)Cc2cc(NC(=O)Cc3ccccc3)ccc2O[C@H]1CN(C)S(=O)(=O)c1ccc(Cl)cc1 | -0.43 (inactive)
16 | CC(C)(C)c1ccc(-c2[nH]nc(NC(=O)c3ccccc3Cl)c2Br)cc1 | 0.0133 (inactive)
17 | COc1ccc(NC(=O)N(C)C[C@@H]2Oc3ccc(NS(=O)(=O)c4ccc(OC)cc4)cc3CC(=O)N([C@H](C)CO)C[C@H]2C)cc1 | -0.353 (inactive)
18 | Cc1noc(C)c1S(=O)(=O)Nc1ccc2c(c1)CC(=O)N([C@H](C)CO)C[C@@H](C)[C@@H](CN(C)Cc1ccncc1)O2 | -0.237 (inactive)
19 | CC(C)S(=O)(=O)NCC1CCN(Cc2cccc(OCCO)c2)CC1 | 0.112 (inactive)
20 | CC(C)(C)OC(=O)Nc1cccc(/C=N/NC(=O)CCCCCC(=O)Nc2ccccc2O)c1 | -0.601 (inactive)
21 | Cc1cc(C(=O)Nc2cccc3c2O[C@@H](CN(C)Cc2ccc(C(=O)O)cc2)[C@H](C)CN([C@@H](C)CO)C3=O)n(C)n1 | -0.416 (inactive)
22 | O=C(O)CCCCCCC(=O)NN=C1CCCCCC1 | -0.0992 (inactive)

Row | Compound | delta Cp (YB-1 minus CDIP)
23 | COc1ccc(CN(C)C[C@@H]2Oc3c(NC(=O)C4CC4)cccc3C(=O)N([C@@H](C)CO)C[C@H]2C)cc1 | -0.213 (inactive)
24 | C[C@@H]1CN([C@H](C)CO)C(=O)Cc2cc(NS(=O)(=O)c3ccc(F)cc3)ccc2O[C@@H]1CN(C)S(=O)(=O)c1ccc(F)cc1 | -0.0534 (inactive)
25 | COc1ccc(NC(=O)N(C)C[C@H]2Oc3ccc(NC(=O)Nc4ccc5c(c4)OCO5)cc3C(=O)N([C@H](C)CO)C[C@H]2C)cc1 | 0.191 (inactive)
26 | Cc1ccc(C(=O)c2coc3ccc(O)c(CN(C)C)c23)cc1 | 0.308 (inactive)
27 | COc1ccc(S(=O)(=O)Nc2ccc3c(c2)CC(=O)N([C@H](C)CO)C[C@@H](C)[C@@H](CN(C)S(=O)(=O)c2ccc(F)cc2)O3)cc1 | 0.215 (inactive)
28 | O=C(CCCCC(=O)N/N=C/c1ccc(C(F)(F)F)cc1)NO | 0.349 (inactive)
29 | COc1ccc(OC)c(CCCc2cc(OC)ccc2OC)c1 | 10.3 (active)
30 | COc1ccc(S(=O)(=O)N(C)C[C@H]2Oc3ccc(NC(=O)Nc4c(C)noc4C)cc3CC(=O)N([C@@H](C)CO)C[C@H]2C)cc1 | -0.281 (inactive)
31 | C[C@@H]1CCCCO[C@H](CN(C)Cc2ccccc2)[C@@H](C)CN([C@H](C)CO)C(=O)c2cc(NS(C)(=O)=O)ccc2O1 | -0.038 (inactive)
32 | C[C@H]1CN([C@@H](C)CO)C(=O)c2cccc(NC(=O)c3cnccn3)c2O[C@H]1CN(C)S(=O)(=O)c1cn(C)cn1 | -0.0985 (inactive)
33 | COc1ccc(S(=O)(=O)Nc2ccc3c(c2)C(=O)N([C@H](C)CO)C[C@@H](C)[C@@H](CN(C)CC2CCCCC2)O3)cc1 | 0.268 (inactive)
34 | Cc1ccc(-c2c[n+](=O)c3c(n2[O-])CCC3)cc1 | -0.134 (inactive)
35 | C[C@H]1CN([C@@H](C)CO)C(=O)Cc2cc(NC(=O)Cn3cnnn3)ccc2O[C@H]1CN(C)Cc1ccc(C(=O)O)cc1 | -0.00589 (inactive)
36 | C[C@@H]1CN([C@@H](C)CO)C(=O)c2cc(N(C)C)ccc2O[C@H]1CN(C)Cc1ccc(C(F)(F)F)cc1 | -0.101 (inactive)
37 | O=C(N/N=C/c1cc(F)ccc1O)c1ccccc1O | 0.293 (inactive)
38 | C[C@H](CO)N1C[C@H](C)[C@H](CN(C)S(=O)(=O)c2ccccc2)Oc2c(NC(=O)CCCCCC(=O)Nc3ccccc3N)cccc2C1=O | 0.187 (inactive)
39 | C[C@@H]1CN([C@H](C)CO)C(=O)CCCn2cc(nn2)CO[C@H]1CN(C)S(=O)(=O)c1ccc(Oc2ccccc2)nc1 | -0.176 (inactive)
40 | Nn1c(C(=O)N2CCCC2)nc2ccccc2c1=O | 0.192 (inactive)
41 | C[C@@H]1CN([C@@H](C)CO)C(=O)Cc2cc(NC(=O)Cc3ccccc3)ccc2O[C@@H]1CN(C)Cc1ccc(Oc2ccccc2)cc1 | -0.162 (inactive)
42 | COc1ccc(NC(=O)N(C)C[C@H]2Oc3ccc(NS(=O)(=O)c4ccc(F)cc4)cc3C(=O)N([C@@H](C)CO)C[C@@H]2C)cc1 | 0.491 (inactive)
43 | COc1ccc(NC(=O)Nc2ccc3c(c2)CC(=O)N([C@@H](C)CO)C[C@@H](C)[C@@H](CN(C)Cc2ccc(Cl)c(Cl)c2)O3)cc1 | 0.191 (inactive)
44 | C[C@H]1CN([C@@H](C)CO)C(=O)CCCn2cc(nn2)CO[C@H]1CN(C)C(=O)Nc1ccc(F)cc1 | -0.241 (inactive)

Row | Compound | delta Cp (YB-1 minus CDIP)
45 | C[C@@H]1CN([C@H](C)CO)C(=O)CCCn2cc(nn2)CO[C@@H]1CN(C)C(=O)Nc1ccc(-c2cccs2)cc1 | -0.273 (inactive)
46 | C[C@H](CO)N1C[C@H](C)[C@H](CN(C)S(=O)(=O)c2ccccc2C#N)OCc2cn(nn2)CCCC1=O | -0.329 (inactive)
47 | C[C@H]1CN([C@@H](C)CO)C(=O)CCCn2cc(nn2)CO[C@@H]1CN(C)S(=O)(=O)c1ccc(-n2cccn2)cc1 | -0.848 (inactive)
48 | COc1cc(CCC(=O)O)oc(=O)c1 | 0.941 (inactive)
49 | Cc1ccc(CN(C)C[C@@H]2OCc3cnnn3CCCC(=O)N([C@@H](C)CO)C[C@H]2C)cc1 | -0.0292 (inactive)
50 | COc1cc(/C(C)=C/C(C)=C\C(=O)O)oc(=O)c1C | -0.492 (inactive)
51 | C[C@H](CO)N1C[C@H](C)[C@@H](CN(C)Cc2ccc(Oc3ccccc3)cc2)OCc2cn(nn2)CCCC1=O | -0.14 (inactive)
52 | CNC[C@H]1Oc2ccc(NS(=O)(=O)c3ccc(F)cc3)cc2C(=O)N([C@@H](C)CO)C[C@@H]1C | -0.0588 (inactive)
53 | Cc1noc(C)c1NC(=O)Nc1ccc2c(c1)CC(=O)N([C@@H](C)CO)C[C@@H](C)[C@@H](CN(C)C(=O)NC(C)C)O2 | 0.0713 (inactive)
54 | Cc1noc(C)c1NC(=O)N(C)C[C@@H]1Oc2ccc(NC(=O)Nc3ccc4c(c3)OCO4)cc2C(=O)N([C@H](C)CO)C[C@H]1C | -0.0859 (inactive)
55 | C[C@H]1CN([C@@H](C)CO)C(=O)c2cc(NS(=O)(=O)c3cccs3)ccc2O[C@@H]1CN(C)C(=O)Nc1cccc2ccccc12 | -0.308 (inactive)
56 | Cc1noc(C)c1NC(=O)Nc1ccc2c(c1)C(=O)N([C@H](C)CO)C[C@H](C)[C@H](CN(C)Cc1ccncc1)OCCCC[C@@H](C)O2 | -0.384 (inactive)
57 | Cc1ccc(-c2cn3c4c(sc3n2)CCCC4)cc1 | 0.773 (inactive)
58 | COc1ccc(CN(C)C[C@@H]2Oc3ccc(NS(=O)(=O)c4cn(C)cn4)cc3C(=O)N([C@@H](C)CO)C[C@@H]2C)cc1 | -0.246 (inactive)
59 | O=C(O)CCC(=O)N(Cc1ccccc1)Cc1cn(-c2ccccc2)nc1-c1cccnc1 | -0.539 (inactive)
60 | COc1ccc(C#Cc2ccc3c(c2)[C@]2(C(=O)N3)[C@H](c3ccccc3OCCO)N3[C@H](c4ccccc4)[C@H](c4ccccc4)OC(=O)[C@H]3[C@@H]2C(=O)N2CCCCCCC2)cc1 | 0.00142 (inactive)
61 | C[C@H](CO)N1C[C@H](C)[C@H](CN(C)S(=O)(=O)c2cccc(F)c2)OCc2cnnn2CCCC1=O | 0.303 (inactive)
62 | C[C@@H]1CN([C@H](C)CO)C(=O)c2cccc(NC(=O)c3ccncc3)c2O[C@@H]1CN(C)C | -0.219 (inactive)
63 | C[C@@H]1CN([C@@H](C)CO)C(=O)CCCn2nncc2CO[C@H]1CN(C)Cc1ccc(C(F)(F)F)cc1 | -0.415 (inactive)
64 | CC(C)NC(=O)Nc1ccc2c(c1)CC(=O)N([C@H](C)CO)C[C@@H](C)[C@H](CN(C)S(=O)(=O)c1ccccc1)O2 | 0.113 (inactive)
